Screening data deposited in PubChem by several laboratories.
This is a sample that favours compounds with a hit; in the whole collection about 6.9% have one here.
GRIN3A LBD mod – NR3A (human) ligand-binding domain modulation | hit rate 2.5% among 340,000 | Tm shift relative to glycine control, % at 25 µM | AID 1259313 | NR3A LBD differential scanning fluorimetry, Tm shift; 0% = protein alone, 100% = glycine-bound protein;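 active = melting temperature shift of at least 10% of the positive control shift, at one fixed dose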
Mdm2 MdmX PPI – inhibitors of human Mdm2/MdmX interaction; SaOS-2 split-luciferase Mdm2/MdmX complementation, luminescence; O15151+Q00987; inhibition, % at 8 µM; hit rate 3% among 330,000;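 active = inhibition of at least 50% at 8 µM in the primary screen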
Target sequence (O15151 whole entry, looked up): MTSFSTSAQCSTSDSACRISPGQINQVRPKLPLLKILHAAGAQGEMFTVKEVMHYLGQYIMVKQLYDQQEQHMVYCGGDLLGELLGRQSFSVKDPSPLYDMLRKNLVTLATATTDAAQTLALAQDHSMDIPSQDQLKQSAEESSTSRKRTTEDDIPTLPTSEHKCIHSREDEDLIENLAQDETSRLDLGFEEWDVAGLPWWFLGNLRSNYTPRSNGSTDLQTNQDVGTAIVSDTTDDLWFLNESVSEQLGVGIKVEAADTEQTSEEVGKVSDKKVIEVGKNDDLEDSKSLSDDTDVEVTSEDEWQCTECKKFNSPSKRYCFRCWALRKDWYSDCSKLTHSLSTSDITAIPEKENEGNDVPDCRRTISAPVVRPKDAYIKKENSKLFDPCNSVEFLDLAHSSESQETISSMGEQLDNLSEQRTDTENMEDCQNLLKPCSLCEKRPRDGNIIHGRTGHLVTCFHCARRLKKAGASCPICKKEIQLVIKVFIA
Target sequence (Q00987 whole entry, looked up): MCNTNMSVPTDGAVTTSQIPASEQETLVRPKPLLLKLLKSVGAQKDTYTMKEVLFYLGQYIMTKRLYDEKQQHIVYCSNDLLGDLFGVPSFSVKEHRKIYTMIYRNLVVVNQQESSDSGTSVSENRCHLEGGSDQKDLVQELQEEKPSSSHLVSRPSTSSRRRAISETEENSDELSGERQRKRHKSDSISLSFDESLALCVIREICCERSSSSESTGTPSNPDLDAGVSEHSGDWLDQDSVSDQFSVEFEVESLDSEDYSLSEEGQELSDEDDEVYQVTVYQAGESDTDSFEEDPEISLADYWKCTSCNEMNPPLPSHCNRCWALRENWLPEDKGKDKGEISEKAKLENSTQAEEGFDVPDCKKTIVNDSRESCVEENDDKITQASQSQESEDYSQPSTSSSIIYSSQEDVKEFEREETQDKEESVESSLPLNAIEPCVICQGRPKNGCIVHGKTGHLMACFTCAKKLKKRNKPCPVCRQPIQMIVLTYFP
MPTP block – permeability transition pore inhibition | inhibition, % at 10 µM | hit rate 1.4% among 360,000 | isolated mouse mitochondria, Ca2+ swelling absorbance, 30 min;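 active = inhibition of 50% or more, scaled per plate between neutral and stimulator controls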;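 note: 0% = DMSO wells given calcium and 100% = 1 mM EGTA wells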
SKKanGAS inh – inhibitors of SKKanGAS S. pyogenes growth in kanamycin (SK-promoter or general growth effect); BacTiter-Glo, 6 h; inhibition, % at 7.5 µM; hit rate 1.3% among 300,000; AID 1662;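 active = mean replicate score, as percent of positive control median, at least 50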;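 note: strain carries kanamycin resistance gene driven by streptokinase promoter and grows in 40 µg/ml kanamycin; loss of luminescence reflects streptokinase promoter inhibition or plain growth inhibition; 0% = median of DMSO wells and 100% = positive control at its reference dose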
Beta cell apopt – beta cell apoptosis inhibition | INS-1E cytokine-induced death, ATP luminescence, 48 h; percent of positive-control rescue, neutral wells zero | protection from apoptosis, % (no concentration beside the values) | hit rate 0.8% among 300,000;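 active = Every replicate reaches about 75%, or at least half do and their mean reaches it too, limit read from the data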;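 note: 0% = cytokine-treated negative control wells and 100% = positive control rescue; higher means more ATP so stronger rescue from cytokine killing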
CSC inhib – cancer stem cell inhibition; cancer stem cell-like cells viability, luminescence; inhibition, % at 7.5 µM; hit rate 1.1% among 300,000; in the data active = inhibition above about 75%; tested in HMLE shEcad cells
Active calls of the source: *; . = not tested or not shown.

SMILES | GRIN3A LBD mod | Mdm2 MdmX PPI | MPTP block | SKKanGAS inh | Beta cell apopt | CSC inhib
Cc1ccccc1C(=O)NNC(=O)CSc1nc2ccccc2c(=O)[nH]1 | -1 | 5 | 2 | 2 | -2 | -2
CCn1c2ccccc2c2cc(/C=N/NC(=O)c3cc(O)cc(O)c3)ccc21 | 21* | -5 | 0 | 24 | 3 | 84*
O=C(N/N=C/c1cc2c(cc1Br)OCO2)c1c[nH]c2ccccc12 | 15* | -26 | 4 | 5 | -3 | -3
Oc1c(/C=N/Nc2cccc3cccnc23)ccc2ccccc12 | 32* | -56 | 2 | -2 | -2 | .
CN(C)c1nc(N/N=C/c2ccccc2O)nc(Nc2ccc(F)cc2)n1 | 38* | 43 | -3 | 93* | 106* | -1
CCCCc1c(C)nc2nc(SCc3ccc(Cl)cc3)[nH]n2c1=O | -3 | . | 4 | 8 | -1 | 23
CN(C(=O)c1ccc(NC(=O)Cc2cccc([N+](=O)[O-])c2)cc1)C1CCCC1 | -2 | 15 | 1 | . | -14 | -14
CN(C)C(=O)CSc1nnc2sc3ccccc3n12 | -1 | 0 | -4 | -3 | -1 | -1
Cc1cc(F)ccc1-c1cc(C(=O)Nc2ccc(F)cc2)[nH]n1 | . | . | 3 | . | . | .
OC(c1ccccc1)(c1ccccc1)c1nccn1-c1ccccc1 | -3 | . | 0 | . | . | .
O=C1CSC(=Nc2ccc(Cl)cc2)N1Cc1cccnc1 | -2 | 20 | 2 | -2 | -4 | -9
Brc1ccc(/C=N/Nc2ccccc2)cc1 | 20* | -16 | 6 | 0 | 4 | 79*
COc1ccc(N=c2oc3cc(O)ccc3cc2C(=O)Nc2ccccn2)cc1OC | 15* | 40 | 24 | 42 | 2 | 21
COc1cc(NC(=O)C2=C(N3CCOCC3)/C(=C/c3ccc(Cl)cc3)CC2)cc(OC)c1OC | -2 | 8 | 0 | 10 | . | 51
COc1ccccc1C(=O)NC(CCSC)C(=O)OCC(=O)N1CCCC1=O (configuration not stated) | -1 | -8 | -1 | . | -2 | -2
CN(Cc1c(C(=O)N/N=C/c2cccc(F)c2)nnn1-c1nonc1N)c1ccccc1 | 37* | 21 | 1 | 9 | -2 | -2
CCOC(=O)CC1(CC)Oc2ccccc2N1S(=O)(=O)c1ccc(C)cc1 (configuration not stated) | . | . | 1 | . | . | .
O=C(COc1ccc(Cl)cc1Cl)Nc1ccc(C(=O)Nc2ccccc2C(=O)O)cc1 | 16* | 30 | 1 | 62* | -5 | -7
C=CC[C@H](CC(=O)N(CCO)Cc1ccccc1)C(=O)N[C@@H](C)COC(=O)[C@@H](CC=C)Cc1ccc(F)cc1 | 1 | -7 | 0 | . | -15 | 0
O=C(NC(c1ccccc1)C(Cl)Cl)c1ccccc1 (configuration not stated) | -5 | -5 | 3 | -2 | -5 | .
CCOc1ccc(Br)cc1S(=O)(=O)Nc1ccc(Cl)c(S(=O)(=O)N(CC)c2ccccc2)c1 | 13* | 0 | 7 | 10 | 0 | 45
Nc1nc(Nc2ccccc2)nc2ccccc12 | -2 | -217 | 1 | 5 | 35 | 22
CC(=O)Nc1ccc2cc3ccc(NC(C)=O)cc3nc2c1 | 10* | . | 0 | -5 | -1 | 19
COc1ccc2[nH]c(=O)c(COC(=O)c3cccs3)cc2c1 | -3 | -50 | -1 | -2 | -2 | -8
Cc1oc(-c2ccc(Cl)cc2)nc1CS(=O)CC(=O)NCCCN1CCCC(C)C1 (configuration not stated) | -1 | 30 | -1 | -5 | -3 | -2
SMILES | GRIN3A LBD mod | Mdm2 MdmX PPI | MPTP block | SKKanGAS inh | Beta cell apopt | CSC inhib
Cc1ccc(C(=O)C2=C(O)C(=O)N(c3ncccn3)C2c2ccc(Cl)cc2)o1 (configuration not stated) | 13* | 2 | 8 | -5 | -15 | -4
COc1c(C)cccc1C(=O)Nc1ccc(N2CCN(C(=O)c3ccccc3C)CC2)cc1 | 1 | 47 | -1 | -3 | -7 | 33
CCCCn1c(=O)[nH]c(=O)c2c1nc(-c1ccc(CC)c([N+](=O)[O-])c1)n2C | . | 5 | . | -2 | -1 | -14
Nc1cc(=O)[nH]c(SCc2ccc(Cl)cc2Cl)n1 | -2 | 32 | 12 | 4 | 18 | 1
Cc1ccc(Cl)cc1NC(=O)COC(=O)CC1CC2CCC1C2 (configuration not stated) | -12 | -1 | 1 | -3 | -6 | -5
CCC(=O)c1ccc(OCC(=O)OCC(=O)c2cc(C)n(C)c2C)cc1 | 13* | -2 | 0 | 0 | -6 | -12
Cc1nnsc1C(=O)Nc1ccc(Cl)cc1 | 0 | 8 | 6 | 0 | -2 | 2
COC(=O)c1ccccc1NC(=O)N1CCN(Cc2ccco2)CC1 | 0 | 13 | 1 | 2 | 2 | 1
COc1cccc2nc3cc(C)c(C)cc3nc12 | 3 | -82 | 1 | 54* | 55 | 51
N#Cc1c(N)nc2c(c1-c1cccc(O)c1)CCCCCC2 | 3 | 35 | 1 | -9 | -3 | 82*
Cc1cc(OCC(=O)Nc2ccc(S(=O)(=O)NC3=NCCCCC3)cc2)c(C(C)C)cc1Cl | 5 | 22 | 1 | 23 | -2 | 85*
O=C(CCc1nnc2ccc(NCc3ccccc3)nn12)NC1CCCC1 | 0 | 26 | 0 | 2 | . | 5
OC[C@@H]1CN(CCNc2ccccc2)C[C@H](n2cnc3c(NCc4ccncc4)ncnc32)O1 | . | . | 0 | . | . | .
O=C(CCN1C(=O)S/C(=C\c2ccccc2)C1=O)NCCCn1ccnc1 | 0 | 11 | 1 | -2 | -1 | 47
Cc1cc(NC(=O)c2cccc(Br)c2)no1 | 5 | 4 | -1 | -3 | . | -9
CC(=O)c1ccc(N(CC(=O)NC2CCCC2)C(=O)CNC(=O)c2ccco2)cc1 | 0 | 10 | 0 | 0 | 1 | -6
Cc1cc(C)nc(NS(=O)(=O)c2ccc(NC(=O)CN3C(=O)S/C(=C\c4ccccc4)C3=O)cc2)n1 | 11* | 16 | 0 | 24 | -4 | .
O=[N+]([O-])c1ccc(Nc2ccccc2F)nc1 | 27* | 17 | 10 | 16 | -1 | 4
COc1cc(/C=N/NC(=O)c2ccncc2)ccc1OCC(=O)Nc1cccc([N+](=O)[O-])c1 | -1 | -6 | -2 | -1 | -5 | .
N=C1/C(=C\c2ccc(-c3cc(Cl)cc(Cl)c3)o2)C(=O)N=C2SC=C(c3ccccc3)N12 | 24* | 7 | 4 | 6 | 1 | 33
COc1ccc(C(=O)CCN2CCCCCC2)cc1 | 0 | 8 | 35 | -3 | -16 | 12
